The sample as a whole holds a higher share of hits than the screen did.
KDM5B inhibitor – blocks human KDM5B histone demethylase activity; 220,000 tested, 2.6% active; AID 1347165; Q9UGL1; Potency, µM (highest dose often 57.7 µM), actives largely listed as inhibitors; KDM5B demethylase, FDH-coupled NADH fluorescence (FDH is formaldehyde dehydrogenase); active means well fitted inhibition curve with a large enough effect; further: 0% is about no effect; nearly all actives have a fitted effect of over 70% in size
Target sequence (Q9UGL1 whole entry, looked up): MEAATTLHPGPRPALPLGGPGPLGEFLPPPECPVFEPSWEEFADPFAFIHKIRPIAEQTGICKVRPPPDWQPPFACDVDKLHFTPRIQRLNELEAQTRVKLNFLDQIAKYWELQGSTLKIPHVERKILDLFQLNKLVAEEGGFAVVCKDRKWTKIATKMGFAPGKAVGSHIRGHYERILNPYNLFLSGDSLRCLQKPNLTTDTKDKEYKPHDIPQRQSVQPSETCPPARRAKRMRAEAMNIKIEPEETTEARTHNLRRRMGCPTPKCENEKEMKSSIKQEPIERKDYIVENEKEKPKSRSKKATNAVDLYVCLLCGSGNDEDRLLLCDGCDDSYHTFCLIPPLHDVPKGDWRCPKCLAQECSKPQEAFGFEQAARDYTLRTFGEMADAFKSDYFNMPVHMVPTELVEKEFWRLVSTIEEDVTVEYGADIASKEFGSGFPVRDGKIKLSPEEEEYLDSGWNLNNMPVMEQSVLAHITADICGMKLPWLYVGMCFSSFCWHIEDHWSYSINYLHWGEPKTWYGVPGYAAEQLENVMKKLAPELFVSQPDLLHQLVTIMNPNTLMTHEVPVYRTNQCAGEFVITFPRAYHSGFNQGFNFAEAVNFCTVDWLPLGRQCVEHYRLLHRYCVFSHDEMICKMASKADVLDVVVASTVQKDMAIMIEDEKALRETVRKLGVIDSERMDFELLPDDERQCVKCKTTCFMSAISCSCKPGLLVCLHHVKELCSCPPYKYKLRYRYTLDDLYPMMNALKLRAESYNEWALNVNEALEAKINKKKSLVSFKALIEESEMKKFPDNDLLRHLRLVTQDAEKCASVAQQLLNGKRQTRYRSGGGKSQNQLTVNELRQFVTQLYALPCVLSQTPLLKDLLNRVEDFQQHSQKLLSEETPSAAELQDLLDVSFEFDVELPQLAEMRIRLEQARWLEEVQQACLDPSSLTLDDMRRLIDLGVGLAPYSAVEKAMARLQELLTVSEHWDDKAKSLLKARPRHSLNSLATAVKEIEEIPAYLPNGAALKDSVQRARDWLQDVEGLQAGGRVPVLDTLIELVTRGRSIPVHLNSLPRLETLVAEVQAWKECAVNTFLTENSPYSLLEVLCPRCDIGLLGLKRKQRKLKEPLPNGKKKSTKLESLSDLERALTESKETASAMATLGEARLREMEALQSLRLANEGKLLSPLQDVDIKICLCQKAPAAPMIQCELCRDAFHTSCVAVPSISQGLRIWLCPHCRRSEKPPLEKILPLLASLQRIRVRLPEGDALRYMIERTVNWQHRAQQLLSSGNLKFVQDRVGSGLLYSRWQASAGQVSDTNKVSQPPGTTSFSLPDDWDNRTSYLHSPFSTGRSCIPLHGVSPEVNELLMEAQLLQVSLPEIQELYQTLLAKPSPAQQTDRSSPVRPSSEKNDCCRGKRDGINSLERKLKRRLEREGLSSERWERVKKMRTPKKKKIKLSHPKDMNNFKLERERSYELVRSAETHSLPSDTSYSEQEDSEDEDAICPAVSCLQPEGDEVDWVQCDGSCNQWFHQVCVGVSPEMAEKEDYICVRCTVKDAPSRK
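Measured: NADH fluorescence change, 30 min, RT. System: KDM5BΔAP 200 nM final, H3K4me3 peptide, α-KG, Fe(II), ascorbate, NAD⁺ plus FDH, pH 7.5 HEPES. Compounds: titrated, 10 min pre-incubation with enzyme.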
Numbers without * were called inactive; i = inactive. Potency means the concentration at half of the fitted maximal effect.

SMILES | KDM5B inhibitor
NS(=O)(=O)c1ccc(CNC(=O)c2ccccn2)cc1 | i
COc1ccc(CN2CCC3(C2)NC(=O)c2ccccc2O3)cc1 (stereo not given) | i
Cc1ccc(C(=O)NC(C(=O)Nc2ccccc2C)C(C)C)cc1 (stereo not given) | i
COc1cccc(NC(=O)C2(C)CCCc3cnc(N(C)C)nc32)c1 (stereo not given) | 40µM*
CC(c1nc(-c2ccccc2)no1)N1CCc2ccccc2C1 (stereo not given) | i
COC[C@@H]1CN(Cc2c(F)cccc2F)C[C@H]1C(=O)NC1CC1 | i
COc1ccc(C2(C(=O)N[C@@H]3CN(c4ncccn4)C[C@H]3CN(C)C)CC2)cc1 | 28µM*
O=C(CSc1nnnn1-c1ccc(C(=O)O)cc1)Nc1ccccc1 | i
Cn1nccc1CN1CCC2(CC1)COc1ccccc1NC2=O | i
CCOC(=O)c1c(C)[nH]c(C(=O)C(C)OC(=O)Cn2cc(C(F)(F)F)ccc2=O)c1C (stereo not given) | i
COc1ccc(C(=O)N2CCc3nc(C4CC4)nc(-c4ccc(OC)cc4)c3C2)cc1 | i
CC(=O)N1CCN(c2nc3ncccc3o2)CC1 | 32µM*
CCN(CC1CCCO1)C(=O)c1ccc2nc(-c3ccc(F)cc3)cn2c1 (stereo not given) | 22µM*
CN(C)c1cccc(-c2cnc(Nc3cncnc3)c3c2CCO3)c1 | i
O=C(c1ccco1)N1CCN(C(=O)c2cc(=O)c3cc(Cl)ccc3o2)CC1 | i
Cn1c(C(=O)NCCc2ccccn2)nc2nc(-c3ccccc3)c(Cl)cc21 | 35µM*
Cc1ccc(-c2ccnc3cc(C)nn23)cc1 | i
CCc1ccc(OC(=O)c2ccccc2Br)cc1 | i
COc1ccc(N2CC3CCC(C2)N3Cc2cccc(-c3cccnc3)c2)cc1 | i
O=C(C1CC=CC1)N1CCC([C@@H]2CNC[C@H]2CO)CC1 | i
COc1cccc(-c2ncc3c(n2)OCCN(Cc2ccc(F)cc2F)C3=O)c1 | 35µM*
O=CNc1cccc(O)c1 | i
COc1ccc(CCc2nc3nccc(-c4ccc(OC)c(OC)c4)n3n2)cc1 | 28µM*
Cc1ccc(C)c(C(=O)NCc2nnc3cc(-c4nc(C)no4)ccn23)c1 | 25µM*
CCc1ccc(NC(=O)Cn2c(-c3ccc(F)cc3)cc(C(C)=O)c2C)cc1 | i
SMILES | KDM5B inhibitor
O=S(=O)(c1cc(Cl)ccc1Cl)N1CCN(C/C=C/c2ccccc2)CC1 | i
CCOCCCNC(=O)c1c(C)noc1-c1ccc(OC(F)(F)F)cc1 | i
O=C(NCc1cccs1)c1cc(C2CC2)nc2onc(C3CCNCC3)c12 | i
O=C(OCc1ccc(F)cc1Br)c1ccc(CN2CCCC2=O)cc1 | i
COCc1ncc(C)n1CCNC(=O)c1ccoc1 | i
Cc1cccc(-c2nc(CS(=O)CC(=O)NCc3ccc(Cl)cc3)c(C)o2)c1 (stereo not given) | i
CC1(C(=O)NC2COC2)CN(Cc2ccccc2)Cc2ccc(Nc3ccccc3)nc21 (stereo not given) | 35µM*
FC(F)(F)c1ccc(N2C3CCC2CN(Cc2ccc(-c4ccccc4)cc2)C3)cc1 | i
CN1CCC(CNC(=O)c2cc(-c3ccc(F)cc3)cc3ncn(C)c23)CC1=O (stereo not given) | 32µM*
CN(C)C1CCN(c2nccc(C3(c4ccccc4Cl)CCNCC3)n2)C1 (stereo not given) | 28µM*
CCc1ccc(/C=C(/C#N)C(=O)c2c(C)[nH]c3ccccc23)cc1 | i
Cn1cnnc1-c1ccc(NS(=O)(=O)c2ccc3c(c2)CCC3)cc1 | i
CN(CC(=O)Nc1cccc(F)c1)CC(=O)Nc1cccc2ccccc12 | i
O=C(CSc1nc2cc([N+](=O)[O-])ccc2o1)NC12CC3CC(CC(C3)C1)C2 | i
COc1cccc(Cc2nc3ccccc3nc2SCC(=O)N2CCc3ccccc32)c1 | i
C1CNC(CN2CCOCC2)C1 (stereo not given) | i
CC(=O)c1cccc(NC(=O)Cn2ccn3nc(-c4ccccc4)cc3c2=O)c1 | i
O=C(c1ccccc1Cl)[C@@H]1[C@@H]2CCCN2[C@]2(C(=O)Nc3ccccc32)[C@@]12C(=O)Nc1ccccc12 | i
Cc1ccc(NC(=O)CCC2CCCCC2)c(NC(=O)c2ccco2)c1 | i
O=C(CCc1c[nH]c2ccccc12)Nc1ccc(N2CCCCC2)cc1 | i
COCC(=O)N[C@H]1C[C@H]2C(=O)Nc3ccc(/C=C/c4ccccc4)cc3C(=O)N2C1 | i
c1ccc(CN2CCC(NCc3c[nH]c4ccccc34)C2)cc1 (stereo not given) | i
COCCCn1cnc2cccnc21 | i
Cc1ccc(N2CC(C(=O)NCc3ccco3)CC2=O)cc1Cl (stereo not given) | i

Compound activity: PubChem BioAssay, National Center for Advancing Translational Sciences (NCATS)
